Consider 31 compounds from PubChem BioAssay (EPA / NIEHS).

SMILES strings stand for the structures. Records with an inconclusive call do not appear. Active and inactive are the calls of the source. How the source made its calls: active means hit-call score of the fitted dose curve at least 0.9, where 1 is the maximum; inconclusive means response in the unintended direction; inactive means score below 0.9.

Chain of human RAR-related Orphan Receptor beta (RORb), RORB (gene 6096) (Q92753 whole entry, looked up): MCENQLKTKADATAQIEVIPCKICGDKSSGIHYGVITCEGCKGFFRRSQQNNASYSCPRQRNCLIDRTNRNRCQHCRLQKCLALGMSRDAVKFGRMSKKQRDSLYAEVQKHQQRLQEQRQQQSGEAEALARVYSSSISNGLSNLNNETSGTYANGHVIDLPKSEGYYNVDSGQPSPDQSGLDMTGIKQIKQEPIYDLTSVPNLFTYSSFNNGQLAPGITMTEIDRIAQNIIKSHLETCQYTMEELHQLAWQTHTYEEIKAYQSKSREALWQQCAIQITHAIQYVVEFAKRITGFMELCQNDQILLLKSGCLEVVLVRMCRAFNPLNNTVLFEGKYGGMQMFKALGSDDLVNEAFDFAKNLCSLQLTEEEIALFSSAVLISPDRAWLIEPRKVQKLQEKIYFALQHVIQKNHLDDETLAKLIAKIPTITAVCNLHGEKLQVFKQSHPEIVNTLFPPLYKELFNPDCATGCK

The assay concerns the target human RAR-related Orphan Receptor beta (RORb), RORB (gene 6096) (UniProt Q92753). Nature of the assay: ATG_RORb_TRANS: Attagene TRANS-FACTORIAL HepG2 Assay for human RAR-related Orphan Receptor beta (RORb) (AID 2283010). The procedure:
ATG_TRANS is a cell-based, multiplexed-readout assay that uses HepG2, a human liver cell line, with measurements taken at 24 hours after chemical dosing in a 24-well plate.ATG_RORb_TRANS is one of 30 assay component(s) measured or calculated from the ATG_TRANS assay. It is designed to make measurements of mRNA induction, a form of inducible reporter, as detected with fluorescence intensity signals by Reverse transcription polymerase chain reaction (RT-PCR) and Capillary electrophoresis technology.Data from the assay component ATG_RORb_TRANS was analyzed into 1 assay endpoint. This assay endpoint, ATG_RORb_TRANS, was analyzed in the positive analysis fitting direction relative to DMSO as the negative control and baseline of activity. Using a type of inducible reporter, measures of mRNA for gain-of-signal activity can be used to understand the reporter gene at the transcription factor-level as they relate to the gene RORB. Furthermore, this assay endpoint can be referred to as a primary readout, because this assay has produced multiple assay endpoints where this one serves a reporter gene function. To generalize the intended target to other relatable targets, this assay endpoint is annotated to the nuclear receptor intended target family, where the subfamily is orphan.
Human liver HepG2 cells are transiently transfected with multiple reporter transcription units (MRTUs) in 6-well plates using FuGene 6 reagent (Roche; 3 ml FuGene/1 mg DNA). The MRTU constructs are regulated by a cis-regulating element (promoter). […] A major difference between the CIS and TRANS system is that in CIS activities of endogenous TFs are measured, whereas the TRANS assay evaluates changes in activities of exogenous, chimeric NR-Gal4 proteins. […] At the end of 24 hour incubation, total RNA was isolated using TriZol reagent (Invitrogen). The isolated RNA is then reverse-transcribed using oligo(dT) primer and Mo-MLV reverse transcriptase (Invitrogen) with DNAse I (Ambion) treatment for 30 min. The one-tenth of the produced cDNA was amplified by PCR using Taq DNA polymerase (Invitrogen) and two reporter sequence-specific primers. The PCR products were fluorescently labeled by primer extension with 6-arboxyfluorescein (6-FAM) 5'-labeled reporter sequence-specific primer (2 min at 95 C, 20 s at 68 C and 10 min at 72 C) and these products were digested with 5U of HpaI (New England Biolabs) for 2h at 37 C. The fragments were purified using Qiaquick PCR columns (Qiagen), analyzed on an ABI 3130xL genetic analyzer (Applied Biosystems) with peak positions identified by using a set of X-rhodamine (ROX)-labeled MapMarker1000 molecular weight standards (BioVentures). The raw capillary electrophoresis data was processed using Attagraph software (Attagene).
Take `O=[N+]([O-])c1cc(C(F)(F)F)c(Cl)c([N+](=O)[O-])c1Nc1ncc(C(F)(F)F)cc1Cl`: the result was inactive. Then `CCOP(=S)(OCC)OC(Cl)C(Cl)(Cl)Cl` (stereo unspecified), with “inactive”; and `CC(C1CC1)C(O)(Cn1cncn1)c1ccc(Cl)cc1` (stereo unspecified), with “inactive”. To `Cc1ccn2nc(S(=O)(=O)Nc3c(F)cccc3F)nc2n1` belongs “inactive”; to `CNC(=O)ON=C(C)SC`, “inactive”; to `CCOP(=S)(OCC)Oc1ccc([N+](=O)[O-])cc1`, “inactive”.

Take `CCOP(=O)(NC(C)C)Oc1ccc(SC)c(C)c1` (stereo unspecified): the call was inactive. Then `C#CC(C)(C)NC(=O)c1cc(Cl)cc(Cl)c1`, with “inactive”.

Regarding `CCCCOC(=O)c1ccccc1C(=O)O`, the call was inactive. Then `CCCCOC(=O)[C@@H](C)Oc1ccc(Oc2ccc(C#N)cc2F)cc1`, with “inactive”; and `Nc1nc(N)nc(NC2CC2)n1`, with “inactive”; and `CC(=NC#N)N(C)Cc1ccc(Cl)nc1`, with “inactive”. Then `CSc1nnc(C(C)(C)C)c(=O)n1N`, with “inactive”; and `CCCOc1nn(C(=O)NS(=O)(=O)c2ccccc2C(=O)OC)c(=O)n1C`, with “inactive”; and `CNC(=O)ON=C(SC)C(=O)N(C)C`, with “inactive”.

With `CCOP(=S)(OCC)Oc1ccc2c(C)c(Cl)c(=O)oc2c1`, the outcome was inactive. Then `COP(=O)(NC(C)=O)SC` (stereo unspecified), with “inactive”; and `CCOP(=S)(Oc1cnc(C(C)(C)C)nc1)OC(C)C` (stereo unspecified), with “inactive”. Then `Cc1nn(-c2cc(NS(C)(=O)=O)c(Cl)cc2Cl)c(=O)n1C(F)F`, with “inactive”; and `CCC(=NOC/C=C/Cl)C1=C(O)CC(C2CCOCC2)CC1=O` (stereo unspecified), with “inactive”; and `CN(C)[C@@H]1C(=O)C(C(N)=O)=C(O)[C@@]2(O)C(=O)C3=C(O)c4c(O)cccc4[C@@](C)(O)[C@H]3[C@H](O)[C@@H]12`, with “inactive”.

Take `O=c1ccc(=O)[nH][nH]1`: the outcome was inactive.

With `CC[C@H](C)[C@H]1O[C@]2(C=C[C@@H]1C)C[C@@H]1C[C@@H](C/C=C(\C)[C@@H](O[C@H]3C[C@H](OC)[C@@H](O[C@H]4C[C@H](OC)[C@@H](NC)[C@H](C)O4)[C@H](C)O3)[C@@H](C)/C=C/C=C3\CO[C@@H]4[C@H](O)C(C)=C[C@@H](C(=O)O1)[C@]34O)O2`, the compound was called inactive. With `CC(C)=CC1C(C(=O)OCN2C(=O)C3=C(CCCC3)C2=O)C1(C)C` (stereo unspecified), the call was inactive. To `COP(=O)(OC)SCn1c(=O)oc2cc(Cl)cnc21` belongs “inactive”; to `CCCSP(=O)(OCC)SCCC`, “inactive”; to `COP(=O)(OC)C(O)C(Cl)(Cl)Cl` (stereo unspecified), “inactive”. Then `CCCSP(=O)(OCC)Oc1ccc(Br)cc1Cl` (stereo unspecified), with “inactive”; and `CNC(=O)Oc1cccc2c1OC(C)(C)O2`, with “inactive”; and `CCOP(=O)(SC(C)CC)N1CCSC1=O` (stereo unspecified), with “inactive”. Then `CN(C)NC(=O)CCC(=O)O`, with “inactive”.
